# Experimental data as given in publication PMC7862700, “An all-to-all approach to the identification of sequence-specific readers for epigenetic DNA modifications on cytosine”.
# Assays:
# Assay in all cases: DAPPL (digital affinity profiling via proximity ligation, sequencing); 10 mM Tris-HCl pH 7.5, 50 mM NaCl, 1 mM DTT, 4% glycerol, room temperature, 30 min; GST-TFs on glutathione beads, 16-mer random dsDNA library, 0.1% formaldehyde crosslink after washing; high values mean tight binding
# FEV = target: T1, FEV (Homo sapiens, UniProt Q99581 1-238); settings: protein: recombinant; tags: N-terminal GST; dsDNA, one strand shown
# T1 sequence: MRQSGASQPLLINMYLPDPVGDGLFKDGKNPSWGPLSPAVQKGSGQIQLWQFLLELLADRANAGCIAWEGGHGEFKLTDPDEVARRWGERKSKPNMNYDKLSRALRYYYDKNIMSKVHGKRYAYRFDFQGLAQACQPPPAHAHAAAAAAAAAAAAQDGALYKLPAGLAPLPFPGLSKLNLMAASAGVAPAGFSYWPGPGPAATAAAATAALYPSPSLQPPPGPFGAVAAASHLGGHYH
# Outline: (§1)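 Binding signal is each hexamer's read frequency for a factor divided by its frequency in the tag-only sample. The factors were GST-fused human transcription factors from yeast, captured on glutathione beads, DNA-barcoded and pooled with that sample. Pools were incubated with 200 nmole of a random double-stranded 16-mer DNA library in Tris/NaCl/DTT/glycerol buffer at room temperature for 30 min, then washed, crosslinked with 0.1% formaldehyde, proximity-ligated with BsaI/T4 ligase (1 h, 37 °C), PCR-amplified and sequenced on an Illumina NextSeq500.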
# ETV5 = ETV5 (Homo sapiens, UniProt P41161 1-510); settings: protein: recombinant; tags: N-terminal GST; dsDNA, one strand shown
# Outline: as §1
# HSF1 = HSF1 (Homo sapiens, UniProt Q00613 1-529); settings: protein: recombinant; tags: N-terminal GST; chain copies: 3; dsDNA, one strand shown
# Outline: as §1
# SPIC = target: T2, SPIC (Homo sapiens, UniProt Q8N5J4 1-248); settings: protein: recombinant; tags: N-terminal GST; dsDNA, one strand shown
# T2 sequence: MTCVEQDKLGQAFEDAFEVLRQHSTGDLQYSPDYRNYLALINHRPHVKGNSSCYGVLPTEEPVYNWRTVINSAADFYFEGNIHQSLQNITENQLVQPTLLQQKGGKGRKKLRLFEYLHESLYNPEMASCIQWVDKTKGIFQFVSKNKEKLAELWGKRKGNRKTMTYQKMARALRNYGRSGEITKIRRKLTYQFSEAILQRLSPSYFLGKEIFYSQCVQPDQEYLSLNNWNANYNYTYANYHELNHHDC
# Outline: as §1
# ELF4 = ELF4 (Homo sapiens, UniProt Q99607 1-663); settings: protein: recombinant; tags: N-terminal GST; dsDNA, one strand shown
# Outline: as §1
# ELK4 = target: T3, ELK4 (Homo sapiens, UniProt P28324-2 1-405); settings: protein: recombinant; tags: N-terminal GST; dsDNA, one strand shown
# T3 sequence: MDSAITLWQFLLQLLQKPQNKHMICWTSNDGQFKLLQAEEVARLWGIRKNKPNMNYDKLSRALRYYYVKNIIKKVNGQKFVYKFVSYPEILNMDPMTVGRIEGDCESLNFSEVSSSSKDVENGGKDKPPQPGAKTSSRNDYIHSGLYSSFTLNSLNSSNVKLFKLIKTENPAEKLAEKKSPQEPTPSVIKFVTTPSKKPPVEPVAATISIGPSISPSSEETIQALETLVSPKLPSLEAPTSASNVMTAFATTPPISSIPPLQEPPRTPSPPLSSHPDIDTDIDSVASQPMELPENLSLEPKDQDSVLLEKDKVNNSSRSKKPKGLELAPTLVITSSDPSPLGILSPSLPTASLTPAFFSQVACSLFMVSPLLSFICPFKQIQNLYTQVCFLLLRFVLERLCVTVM
# Outline: as §1
# ETV2 = target: T4, ETV2 (Homo sapiens, UniProt O00321 1-342); settings: protein: recombinant; tags: N-terminal GST; dsDNA, one strand shown
# T4 sequence: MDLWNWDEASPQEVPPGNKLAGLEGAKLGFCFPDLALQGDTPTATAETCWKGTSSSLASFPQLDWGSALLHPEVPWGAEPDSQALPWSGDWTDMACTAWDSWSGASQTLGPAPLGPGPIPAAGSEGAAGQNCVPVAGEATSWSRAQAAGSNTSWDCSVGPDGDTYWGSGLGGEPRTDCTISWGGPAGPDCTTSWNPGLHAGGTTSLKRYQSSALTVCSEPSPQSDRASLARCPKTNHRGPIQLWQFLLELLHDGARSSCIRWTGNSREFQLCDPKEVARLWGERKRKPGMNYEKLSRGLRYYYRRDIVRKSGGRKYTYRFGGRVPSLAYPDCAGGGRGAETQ
# Outline: as §1
# ELF3 = target: T5, ELF3 (Homo sapiens, UniProt P78545 1-371); settings: protein: recombinant; tags: N-terminal GST; dsDNA, one strand shown
# T5 sequence: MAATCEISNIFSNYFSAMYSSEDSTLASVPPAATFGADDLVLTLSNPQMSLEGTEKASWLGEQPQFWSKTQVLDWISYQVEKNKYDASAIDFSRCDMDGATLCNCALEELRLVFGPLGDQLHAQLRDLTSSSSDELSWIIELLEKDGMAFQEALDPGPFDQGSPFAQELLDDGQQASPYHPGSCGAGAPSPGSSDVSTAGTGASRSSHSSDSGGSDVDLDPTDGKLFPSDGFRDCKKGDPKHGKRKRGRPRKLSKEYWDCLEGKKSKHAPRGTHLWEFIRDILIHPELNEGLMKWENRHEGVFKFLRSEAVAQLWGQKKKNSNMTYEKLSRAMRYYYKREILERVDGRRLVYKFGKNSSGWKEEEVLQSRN
# Outline: as §1
# CRX = CRX (Homo sapiens, UniProt O43186 1-299); settings: protein: recombinant; tags: N-terminal GST; dsDNA, one strand shown
# Outline: as §1
# ETV1 = ETV1 (Homo sapiens, UniProt P50549 1-477); settings: protein: recombinant; tags: N-terminal GST; dsDNA, one strand shown
# Outline: as §1
# ERF = target: T6, ERF (Homo sapiens, UniProt P50548 1-548); settings: protein: recombinant; tags: N-terminal GST; dsDNA, one strand shown
# T6 sequence: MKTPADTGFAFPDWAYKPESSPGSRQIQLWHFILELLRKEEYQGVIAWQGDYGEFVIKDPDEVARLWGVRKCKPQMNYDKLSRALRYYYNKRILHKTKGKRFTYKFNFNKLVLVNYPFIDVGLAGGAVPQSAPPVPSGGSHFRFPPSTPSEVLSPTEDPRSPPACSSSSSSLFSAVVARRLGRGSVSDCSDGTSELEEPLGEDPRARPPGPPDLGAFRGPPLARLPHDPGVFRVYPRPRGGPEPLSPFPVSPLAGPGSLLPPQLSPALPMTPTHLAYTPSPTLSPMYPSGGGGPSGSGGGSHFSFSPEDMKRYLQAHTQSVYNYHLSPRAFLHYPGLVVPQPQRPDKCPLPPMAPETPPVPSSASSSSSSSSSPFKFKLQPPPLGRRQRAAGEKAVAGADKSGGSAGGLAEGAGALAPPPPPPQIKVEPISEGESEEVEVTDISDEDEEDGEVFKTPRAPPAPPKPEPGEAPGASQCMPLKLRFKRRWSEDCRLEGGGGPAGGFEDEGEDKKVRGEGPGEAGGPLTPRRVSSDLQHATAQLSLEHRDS
# Outline: as §1
# ETV3L = target: T7, ETV3L (Homo sapiens, UniProt Q6ZN32 1-361); settings: protein: recombinant; tags: N-terminal GST; dsDNA, one strand shown
# T7 sequence: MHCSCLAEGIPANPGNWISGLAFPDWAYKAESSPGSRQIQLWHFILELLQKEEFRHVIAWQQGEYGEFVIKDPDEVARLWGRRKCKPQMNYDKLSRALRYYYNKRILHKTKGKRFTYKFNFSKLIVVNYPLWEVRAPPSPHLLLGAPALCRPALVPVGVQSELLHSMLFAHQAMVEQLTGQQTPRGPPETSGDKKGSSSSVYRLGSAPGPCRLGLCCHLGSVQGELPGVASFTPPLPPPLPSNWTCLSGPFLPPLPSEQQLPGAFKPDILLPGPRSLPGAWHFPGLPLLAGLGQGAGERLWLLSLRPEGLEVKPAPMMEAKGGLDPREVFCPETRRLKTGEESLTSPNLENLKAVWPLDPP
# Outline: as §1
# ETS2 = target: T8, ETS2 (Homo sapiens, UniProt P15036 1-469); settings: protein: recombinant; tags: N-terminal GST; dsDNA, one strand shown
# T8 sequence: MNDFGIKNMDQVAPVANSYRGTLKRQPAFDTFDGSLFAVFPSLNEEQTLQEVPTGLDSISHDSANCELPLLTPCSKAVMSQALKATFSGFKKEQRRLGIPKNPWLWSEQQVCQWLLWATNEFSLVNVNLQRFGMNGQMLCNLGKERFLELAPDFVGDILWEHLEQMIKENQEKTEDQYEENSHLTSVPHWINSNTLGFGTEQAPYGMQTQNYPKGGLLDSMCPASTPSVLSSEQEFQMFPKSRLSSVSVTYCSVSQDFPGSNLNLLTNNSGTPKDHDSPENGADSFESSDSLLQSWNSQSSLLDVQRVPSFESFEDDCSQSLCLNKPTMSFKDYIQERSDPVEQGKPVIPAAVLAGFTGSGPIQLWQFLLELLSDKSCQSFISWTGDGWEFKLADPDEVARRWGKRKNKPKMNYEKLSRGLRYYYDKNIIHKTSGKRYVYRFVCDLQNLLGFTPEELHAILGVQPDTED
# Outline: as §1
# SPDEF = target: T9, SPDEF (Homo sapiens, UniProt O95238 1-335); settings: protein: recombinant; tags: N-terminal GST; dsDNA, one strand shown
# T9 sequence: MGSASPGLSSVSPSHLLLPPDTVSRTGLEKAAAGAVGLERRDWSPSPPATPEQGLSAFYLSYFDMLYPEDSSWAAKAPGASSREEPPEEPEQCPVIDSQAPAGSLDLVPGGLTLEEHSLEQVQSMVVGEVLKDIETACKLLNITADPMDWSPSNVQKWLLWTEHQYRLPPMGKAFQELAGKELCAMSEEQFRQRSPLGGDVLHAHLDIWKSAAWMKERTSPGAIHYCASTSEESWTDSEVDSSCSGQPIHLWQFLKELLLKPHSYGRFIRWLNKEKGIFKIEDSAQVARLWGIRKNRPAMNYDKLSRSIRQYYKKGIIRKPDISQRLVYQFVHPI
# Outline: as §1
# ETV7 = target: T10, ETV7 (Homo sapiens, UniProt Q9Y603 1-341); settings: protein: recombinant; tags: N-terminal GST; dsDNA, one strand shown
# T10 sequence: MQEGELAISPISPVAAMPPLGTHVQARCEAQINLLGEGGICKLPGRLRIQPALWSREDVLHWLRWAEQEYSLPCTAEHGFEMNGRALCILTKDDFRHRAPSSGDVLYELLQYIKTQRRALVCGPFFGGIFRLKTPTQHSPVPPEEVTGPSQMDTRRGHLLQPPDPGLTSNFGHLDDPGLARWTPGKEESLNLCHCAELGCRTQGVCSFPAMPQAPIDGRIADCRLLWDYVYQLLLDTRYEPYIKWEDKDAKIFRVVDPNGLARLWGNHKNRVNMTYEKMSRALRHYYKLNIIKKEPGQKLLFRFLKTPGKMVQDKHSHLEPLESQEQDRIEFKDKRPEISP
# Outline: as §1
# ELF5 = target: T11, ELF5 (Homo sapiens, UniProt Q9UKW6-2 1-255); settings: protein: recombinant; tags: N-terminal GST; dsDNA, one strand shown
# T11 sequence: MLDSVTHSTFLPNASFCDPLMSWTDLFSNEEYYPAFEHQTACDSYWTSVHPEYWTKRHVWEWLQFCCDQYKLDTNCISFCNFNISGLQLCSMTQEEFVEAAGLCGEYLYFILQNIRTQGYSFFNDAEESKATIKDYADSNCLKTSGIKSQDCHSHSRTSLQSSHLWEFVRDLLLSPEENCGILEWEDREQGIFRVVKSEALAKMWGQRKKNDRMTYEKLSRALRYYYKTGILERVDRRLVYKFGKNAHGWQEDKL
# Outline: as §1
# ETV3 = target: T12, ETV3 (Homo sapiens, UniProt P41162-2 1-143); settings: protein: recombinant; tags: N-terminal GST; dsDNA, one strand shown
# T12 sequence: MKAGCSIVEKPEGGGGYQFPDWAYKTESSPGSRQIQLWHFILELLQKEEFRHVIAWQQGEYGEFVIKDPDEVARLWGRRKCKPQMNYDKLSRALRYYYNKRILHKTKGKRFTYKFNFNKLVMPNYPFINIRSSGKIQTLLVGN
# Outline: as §1
# ETV6 = ETV6 (Homo sapiens, UniProt P41212 1-452); settings: protein: recombinant; tags: N-terminal GST; dsDNA, one strand shown
# Outline: as §1
# ETV6, sequence (P41212 whole entry): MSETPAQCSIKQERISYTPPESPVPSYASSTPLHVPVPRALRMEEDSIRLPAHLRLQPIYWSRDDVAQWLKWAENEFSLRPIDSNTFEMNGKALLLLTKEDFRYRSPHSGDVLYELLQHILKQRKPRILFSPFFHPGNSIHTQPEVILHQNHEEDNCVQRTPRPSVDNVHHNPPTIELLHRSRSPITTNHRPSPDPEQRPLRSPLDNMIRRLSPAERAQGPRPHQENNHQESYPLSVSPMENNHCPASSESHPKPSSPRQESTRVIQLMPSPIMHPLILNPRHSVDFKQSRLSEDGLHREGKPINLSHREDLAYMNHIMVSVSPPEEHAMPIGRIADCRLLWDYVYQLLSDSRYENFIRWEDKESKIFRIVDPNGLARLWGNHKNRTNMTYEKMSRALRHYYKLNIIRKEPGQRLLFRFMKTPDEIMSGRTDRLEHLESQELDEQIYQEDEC
# ETV5, sequence (P41161 whole entry): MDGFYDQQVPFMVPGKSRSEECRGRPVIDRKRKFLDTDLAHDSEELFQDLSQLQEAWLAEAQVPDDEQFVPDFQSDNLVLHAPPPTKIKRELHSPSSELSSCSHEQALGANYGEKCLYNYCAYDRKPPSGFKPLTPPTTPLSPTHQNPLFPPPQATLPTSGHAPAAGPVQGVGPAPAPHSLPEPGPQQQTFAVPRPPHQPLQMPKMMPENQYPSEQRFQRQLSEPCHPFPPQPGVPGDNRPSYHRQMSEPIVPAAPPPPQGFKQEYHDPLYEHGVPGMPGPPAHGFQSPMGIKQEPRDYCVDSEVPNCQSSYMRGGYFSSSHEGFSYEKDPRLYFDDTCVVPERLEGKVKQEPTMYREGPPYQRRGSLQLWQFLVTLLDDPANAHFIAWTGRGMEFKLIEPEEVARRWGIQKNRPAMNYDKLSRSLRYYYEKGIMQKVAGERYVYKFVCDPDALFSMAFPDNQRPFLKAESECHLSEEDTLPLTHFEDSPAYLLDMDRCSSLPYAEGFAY
# ELF4, sequence (Q99607 whole entry): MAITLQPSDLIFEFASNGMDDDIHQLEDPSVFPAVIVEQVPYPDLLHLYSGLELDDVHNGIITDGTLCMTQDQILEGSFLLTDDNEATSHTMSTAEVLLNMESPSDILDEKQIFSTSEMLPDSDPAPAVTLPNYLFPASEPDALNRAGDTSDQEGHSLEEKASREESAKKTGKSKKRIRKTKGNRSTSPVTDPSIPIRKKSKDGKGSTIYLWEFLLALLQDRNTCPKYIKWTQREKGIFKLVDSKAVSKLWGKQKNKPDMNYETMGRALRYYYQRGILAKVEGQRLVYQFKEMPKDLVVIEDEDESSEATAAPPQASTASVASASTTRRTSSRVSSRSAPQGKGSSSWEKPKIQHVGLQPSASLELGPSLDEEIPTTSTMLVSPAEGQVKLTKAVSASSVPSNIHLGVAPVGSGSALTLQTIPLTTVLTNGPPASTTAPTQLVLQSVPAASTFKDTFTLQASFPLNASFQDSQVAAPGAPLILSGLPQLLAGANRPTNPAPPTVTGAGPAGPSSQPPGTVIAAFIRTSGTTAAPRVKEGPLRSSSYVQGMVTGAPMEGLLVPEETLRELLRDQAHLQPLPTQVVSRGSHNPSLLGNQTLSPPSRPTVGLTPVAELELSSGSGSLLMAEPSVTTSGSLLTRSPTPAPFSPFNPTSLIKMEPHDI
# CRX, sequence (O43186 whole entry): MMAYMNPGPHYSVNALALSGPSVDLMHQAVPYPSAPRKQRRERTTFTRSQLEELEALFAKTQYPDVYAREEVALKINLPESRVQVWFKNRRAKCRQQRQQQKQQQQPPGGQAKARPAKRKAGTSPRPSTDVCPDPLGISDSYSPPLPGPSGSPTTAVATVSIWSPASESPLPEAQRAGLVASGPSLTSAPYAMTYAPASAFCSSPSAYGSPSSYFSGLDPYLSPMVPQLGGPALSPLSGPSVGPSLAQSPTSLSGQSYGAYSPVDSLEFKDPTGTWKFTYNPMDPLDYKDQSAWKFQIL
# ETV1, sequence (P50549 whole entry): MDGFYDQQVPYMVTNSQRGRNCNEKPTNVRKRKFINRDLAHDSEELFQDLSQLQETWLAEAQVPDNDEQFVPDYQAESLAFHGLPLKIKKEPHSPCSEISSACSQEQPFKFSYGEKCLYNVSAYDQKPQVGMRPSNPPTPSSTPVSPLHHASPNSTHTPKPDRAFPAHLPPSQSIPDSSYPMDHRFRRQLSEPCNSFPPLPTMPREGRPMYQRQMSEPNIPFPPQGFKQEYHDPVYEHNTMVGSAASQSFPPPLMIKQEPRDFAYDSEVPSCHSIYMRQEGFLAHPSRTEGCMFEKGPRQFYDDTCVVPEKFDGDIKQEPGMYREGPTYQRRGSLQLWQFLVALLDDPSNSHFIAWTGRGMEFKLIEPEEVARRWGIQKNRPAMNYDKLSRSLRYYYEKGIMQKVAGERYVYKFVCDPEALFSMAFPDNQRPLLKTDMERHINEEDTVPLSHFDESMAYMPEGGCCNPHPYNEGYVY
# HSF1, sequence (Q00613 whole entry): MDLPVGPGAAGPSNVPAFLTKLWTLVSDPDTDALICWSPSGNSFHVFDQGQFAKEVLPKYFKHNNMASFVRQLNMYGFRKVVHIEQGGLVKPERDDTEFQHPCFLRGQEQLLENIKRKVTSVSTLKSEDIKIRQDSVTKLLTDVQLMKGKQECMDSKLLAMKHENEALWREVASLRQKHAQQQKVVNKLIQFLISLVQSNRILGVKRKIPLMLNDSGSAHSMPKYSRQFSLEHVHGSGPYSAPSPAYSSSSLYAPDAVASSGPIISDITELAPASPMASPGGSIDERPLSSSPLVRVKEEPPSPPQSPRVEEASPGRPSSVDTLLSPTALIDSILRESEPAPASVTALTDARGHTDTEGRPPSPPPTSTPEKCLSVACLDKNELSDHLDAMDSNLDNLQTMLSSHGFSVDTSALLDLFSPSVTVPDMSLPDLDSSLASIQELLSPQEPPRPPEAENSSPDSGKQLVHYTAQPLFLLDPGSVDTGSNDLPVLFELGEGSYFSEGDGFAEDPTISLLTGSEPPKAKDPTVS
sequence,measurement,setting,value
ATCCTG,binding signal,FEV,"1.46 fold enrichment (6-mer frequency, TF over GST control)"
same,binding signal,ETV5,"1.71 fold enrichment (6-mer frequency, TF over GST control)"
same,binding signal,HSF1,"1.33 fold enrichment (6-mer frequency, TF over GST control)"
same,binding signal,SPIC,"1.19 fold enrichment (6-mer frequency, TF over GST control)"
same,binding signal,ELF4,"1.35 fold enrichment (6-mer frequency, TF over GST control)"
same,binding signal,ELK4,"1.33 fold enrichment (6-mer frequency, TF over GST control)"
same,binding signal,ETV2,"1.42 fold enrichment (6-mer frequency, TF over GST control)"
same,binding signal,ELF3,"1.35 fold enrichment (6-mer frequency, TF over GST control)"
same,binding signal,CRX,"1.55 fold enrichment (6-mer frequency, TF over GST control)"
same,binding signal,ETV1,"1.43 fold enrichment (6-mer frequency, TF over GST control)"
same,binding signal,ERF,"1.28 fold enrichment (6-mer frequency, TF over GST control)"
same,binding signal,ETV3L,"1.49 fold enrichment (6-mer frequency, TF over GST control)"
same,binding signal,ETS2,"1.56 fold enrichment (6-mer frequency, TF over GST control)"
same,binding signal,SPDEF,"2.47 fold enrichment (6-mer frequency, TF over GST control)"
same,binding signal,ETV7,"1.51 fold enrichment (6-mer frequency, TF over GST control)"
same,binding signal,ELF5,"1.84 fold enrichment (6-mer frequency, TF over GST control)"
same,binding signal,ETV3,"1.61 fold enrichment (6-mer frequency, TF over GST control)"
same,binding signal,ETV6,"1.48 fold enrichment (6-mer frequency, TF over GST control)"
